Most compounds without a hit are left out; they make up all but 10% or so of the library.
ALDH1A1 block: qHTS Assay for Inhibitors of Aldehyde Dehydrogenase 1 (ALDH1A1) | 220,000 compounds, 7.3% hits | Purified ALDH1A1, NADH fluorescence, propionaldehyde substrate | Potency, µM (highest dose often 75.3 µM), hits mostly inhibitors
HPGD inh: qHTS Assay for Inhibitors of HPGD (15-Hydroxyprostaglandin Dehydrogenase); 15-hydroxyprostaglandin dehydrogenase [NAD(+)] (Homo sapiens), P15428; purified HPGD, NADH fluorescence kinetic, PGE2 substrate; Potency, µM, usual class: inhibitors; 150,000 compounds, 4.3% hits; AID 894, 2007
Target sequence (P15428 whole entry, looked up): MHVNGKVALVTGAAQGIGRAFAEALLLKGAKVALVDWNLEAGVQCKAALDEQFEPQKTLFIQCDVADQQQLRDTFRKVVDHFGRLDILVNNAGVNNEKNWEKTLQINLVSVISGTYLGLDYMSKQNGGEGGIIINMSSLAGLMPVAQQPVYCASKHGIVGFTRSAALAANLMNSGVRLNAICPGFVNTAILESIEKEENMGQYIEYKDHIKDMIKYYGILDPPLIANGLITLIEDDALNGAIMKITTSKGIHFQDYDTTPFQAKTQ
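20 nM HPGD preincubated 15 min at room temperature with compound in 50 mM Tris-HCl pH 8, 0.01% Tween 20. Started with 1 mM NAD+ and 30 uM prostaglandin E2; NADH fluorescence (360/450 nm) read 5 times over 30-s intervals, last minus first.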
Lamin A splicing: qHTS Assay for Modulators of Lamin A Splicing; HeLa LMNA splicing GFP/RFP minigene ratio, 48 h; Potency, µM (top dose mostly 46.1 µM), actives largely listed as inhibitors; 200,000 compounds, 0.01% hits; active means well fitted inhibition curve with a large enough effect in the signal ratio, with a control signal flat, not every such curve was filed as active; inconclusive means small, poorly fitted or top-dose-only effect, or effect the other way, or a change in a side signal; the % refers to the signal ratio
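S3 HeLa stable clones carrying a lamin A-EGFP splicing minigene plus DsRed2 were seeded at 600 cells/well in Opti-MEM with 2% FBS, pin-dosed and incubated 48 h at 37°C. Acumen cytometry (488 nm) gave the GFP/RFP total-intensity ratio.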
Luc counter: Counterscreen for Luciferase (Kinase-Glo TM) Inhibition | Luciferin 4-monooxygenase (Photuris pensylvanica), Q27757 | Kinase-Glo luciferase, ATP luminescence, 8 min | Potency, µM (series often up to 38.3 µM), hits mostly inhibitors | 200,000 compounds, 0.28% hits | AID 1379, 2008; active means well fitted inhibition curve with a large enough effect; inconclusive means small, poorly fitted or top-dose-only effect; further: nearly all actives have a fitted effect of over 60% in size
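Substrate mix (final 50 mM imidazole pH 7.2, 50 mM KCl, 7 mM MgCl2, 10 uM ATP, 0.01% Tween 20, 0.05% BSA) plus pin-tool compound, then Kinase-Glo detection mix; 8 min ambient, luminescence read.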
PNC assembly inh: High Content Assay for Compounds that inhibit the Assembly of the Perinucleolar Compartment | PC3M PTB-GFP, PNC prevalence imaging, 16 h; active compounds read low | activity change (PNC), negative = inhibition, % at 10 µM | 140,000 compounds, 3.1% hits;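 active means readout at or below -70, meaning at least 70% loss of cells showing the perinucleolar compartment, a nuclear body marking cancer cells; inconclusive means readout between -30 and a set limit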
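Compounds are pinned in duplicate onto adhered PC3M cells stably expressing GFP-tagged PTB and incubated 16 h at 37 C. Cells are then fixed, nuclei stained with Hoechst, and PNC-positive cells counted.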
Of the large screens only hits and unclear results are named; the others gave an inactive call. Unless noted, the call rests on the fitted dose curve; in most records, active means well fitted inhibition curve with a large enough effect (not every such curve was filed as active); inconclusive means small, poorly fitted or top-dose-only effect, or another doubt; inactive means no such curve, though single readings can be large or run the other way.

CCN1CNC(=S)N(C(C)c2ccccc2)C1 (centres undefined)	none
CCCNC(=O)c1ccc2c(c1)ncn2-c1ccccc1OC	HPGD inh 18µM, PNC assembly inh inconclusive
COc1cc(C2C3CN(C)CC=C3C(C#N)=C(N)C2(C#N)C#N)ccc1OC(C)C (centres undefined)	ALDH1A1 block inconclusive, PNC assembly inh inconclusive
Cc1cc(=O)oc(C)c1C(=O)OCC(=O)c1ccc(Br)cc1	ALDH1A1 block inconclusive, PNC assembly inh -90
COc1ccccc1-n1c(SCC(=O)NC(C)(C)C)nnc1-c1ccco1	HPGD inh 15.8µM
C=CC(=O)CC	ALDH1A1 block 2µM (no result: Lamin A splicing, Luc counter, PNC assembly inh)
O=C(C1CCCCC1)N(Cc1cccnc1)c1nc2c(F)cc(F)cc2s1	none (no result: ALDH1A1 block, HPGD inh, Luc counter, PNC assembly inh)
CCCOc1ccc([C@@H]2C3CN(C(=O)OCC)CC=C3C(C#N)=C(N)C2(C#N)C#N)cc1OC (some centres undefined)	PNC assembly inh -81
OCc1ccccc1N=c1ssnc1Cl	ALDH1A1 block 0.891µM, HPGD inh 6.31µM
COC(=O)NCc1ccc2c(c1)OCO2	PNC assembly inh inconclusive
O=c1cc(-c2ccccc2)nc(SCc2nc(-c3cccc(C(F)(F)F)c3)no2)[nH]1	none (no result: ALDH1A1 block, HPGD inh, Luc counter, PNC assembly inh)
CCCCC(c1nnnn1Cc1ccco1)N1CCN(C(=O)c2ccco2)CC1 (centres undefined)	ALDH1A1 block 14µM
Nc1c(-c2ccccc2)cnn1-c1cccc(C(F)(F)F)c1	HPGD inh 10µM, PNC assembly inh inconclusive
COC(=O)CSc1nc2ccc(NC(=O)CSc3nnnn3Cc3ccccc3)cc2s1	ALDH1A1 block 4.5µM, HPGD inh inconclusive, PNC assembly inh inconclusive
Cc1cccc(NCc2ccc(O)c3ncccc23)c1C	ALDH1A1 block 10µM, Lamin A splicing inconclusive (no result: HPGD inh, PNC assembly inh)
COC(=O)c1ccccc1C[C@]1(C(=O)OC)C=C[C@H](C)[C@@H](c2ccccc2)N1C(=O)C(F)(F)F	none (no result: Lamin A splicing, PNC assembly inh)
N#Cc1cnn(-c2cccc(Cl)c2)c1N	none (no result: HPGD inh, Lamin A splicing, PNC assembly inh)
O=C(NC1CCCCC1)C(=S)NCCc1ccccc1	ALDH1A1 block 18µM (no result: HPGD inh, PNC assembly inh)
CCNC(=S)NNC(=O)c1ccccn1	Lamin A splicing inconclusive, PNC assembly inh inconclusive
CCc1ccc(NC(=S)NCc2ccccc2)cc1	none (no result: HPGD inh, Lamin A splicing, PNC assembly inh)
COc1cccc(-n2c(SCC(=O)OC(C)C)nnc2-c2cccnc2)c1	HPGD inh 22µM, PNC assembly inh inconclusive
COc1ccccc1OCCCCOc1ccccc1F	none
COc1cc(OC)cc(C(=O)Nc2nnc(Cc3ccc(OC)c(OC)c3)s2)c1	none (no result: HPGD inh, Lamin A splicing, PNC assembly inh)
CCCOc1ccc(C(=O)C(CN2CCCC2)c2ccccc2)cc1 (centres undefined)	Lamin A splicing inconclusive, PNC assembly inh -113
CO[C@H]1COC(=O)C/C=C\[C@H](C)COC(=O)[C@@H](C)NC(=O)C/C=C\[C@@H]1C	none (no result: HPGD inh, Lamin A splicing, Luc counter, PNC assembly inh)
Nc1nnc(CC(c2ccccc2)c2ccccc2)s1	HPGD inh 22µM, PNC assembly inh inconclusive
CN(C)Cc1nc2c(c(=O)[nH]1)C1(CCCCC1)Cc1ccccc1-2	Lamin A splicing inconclusive
CC1CCN(C(=O)CSc2nnc(-c3ccc(S(=O)(=O)N4CCOCC4)cc3)n2C)CC1	ALDH1A1 block inconclusive, HPGD inh inconclusive, PNC assembly inh -100
CCOc1nc(C#N)nc(N2CCCCC2)n1	ALDH1A1 block inconclusive, Lamin A splicing inconclusive
CCCCC1OC23CCCCC2C(C#N)(C(=N)O3)C1(C#N)C#N (centres undefined)	ALDH1A1 block inconclusive, HPGD inh inconclusive
COC(=O)c1cc(N2C(=O)C3C(C2=O)C2(C)C=CC3(C)O2)ccc1Cl (centres undefined)	ALDH1A1 block 0.112µM, HPGD inh 2.82µM, Lamin A splicing inconclusive
CCOC(=O)c1ccc2c(c1)C1C=CCC1C(C(=O)O)N2 (centres undefined)	ALDH1A1 block 18µM, HPGD inh 16µM
C/C=C/OC(=O)NC(c1ccccc1)[C@@]1(C(=O)OC)CCCC1=O (some centres undefined)	none (no result: HPGD inh, Lamin A splicing, Luc counter, PNC assembly inh)
Cc1ccc(-c2nnn(C/C(N)=N/O)n2)cc1	none (no result: HPGD inh, Lamin A splicing, PNC assembly inh)
COc1cc2c(cc1O)CCC1C2CC[C@@]2(C)C1CC[C@@H]2O (some centres undefined)	none (no result: Lamin A splicing, PNC assembly inh)
CCOC(=O)C1=C(CC)Nc2ccccc2N=C1NC(=O)c1ccc(S(=O)(=O)N2CCOCC2)cc1	ALDH1A1 block 14µM (no result: HPGD inh, Lamin A splicing, PNC assembly inh)
CC(C)c1ccc(CNc2nc(-c3ccco3)nn2C(=O)c2ccc([N+](=O)[O-])cc2)cc1	none (no result: ALDH1A1 block, HPGD inh, Luc counter, PNC assembly inh)
CSc1ccc(Cl)c(C(=O)NCc2ccco2)c1	ALDH1A1 block inconclusive, HPGD inh 15.8µM, PNC assembly inh inconclusive
COc1ccc(Nc2ncnc3c2cnn3Cc2ccccc2)cc1	ALDH1A1 block 8.9µM, HPGD inh 22µM, Lamin A splicing inconclusive
S=C(Nc1ccc2c(c1)OCO2)NC1CCN(Cc2ccccc2)CC1	ALDH1A1 block 13µM, PNC assembly inh inconclusive
CSc1ccccc1C(=O)NCc1ccc2c(c1)OCO2	HPGD inh 0.5µM
Cc1ccc2c(CC(=O)OC(C)C(=O)NCc3ccc4c(c3)OCO4)coc2c1 (centres undefined)	HPGD inh 14µM, PNC assembly inh inconclusive
CCN(CC)C(=O)Cn1c(=O)n(CCCCCC(=O)Nc2ccccc2)c(=O)c2sccc21	PNC assembly inh -113
O=C(CSc1oc(-c2ccc(F)cc2)nc1S(=O)(=O)c1ccc(F)cc1)NCC1CCCO1 (centres undefined)	none
O=C(CCCOc1ccc(Cl)cc1)N1CCCCCC1	ALDH1A1 block 7.9µM, HPGD inh 2.2µM, PNC assembly inh -99
C=CCc1c(C)nc(C)nc1N/N=C/c1ccc([N+](=O)[O-])cc1	ALDH1A1 block inconclusive
CN(C)c1ncc2nc(CCc3ccccc3)c(=O)n(Cc3cccs3)c2n1	ALDH1A1 block inconclusive (no result: HPGD inh, Luc counter, PNC assembly inh)
